The source made the active and inactive calls.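 The calls were made as follows, unless noted: active = inhibition above 50%; inactive = the rest.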

One test can be described thus: antimalarial activity against Dd2 strain (AID 2302;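 active = growth inhibition above 50% at the single 2 µM test dose, taken to imply half-maximal potency below 2 µM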;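 also: 0% = DMSO untreated growth and 100% = chloroquine plus artemisinin killed control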). As to conditions: P. falciparum Dd2 in RBCs, LDH growth readout, 72 h; at 2 µM; active compounds read high.
On to `COc1ccc(CNc2nc(NCc3ccc(C(F)(F)F)cc3)c3cc(OC)c(OC)cc3n2)cc1OC`, for which the growth inhibition was 100% (active).

For `Clc1ccc(CNc2ccnc(NCCc3coc4ccccc34)n2)c(Cl)c1`, the growth inhibition was 39% (inactive).

With `COc1ccc2nccc([C@@H](O)CN3CCC(NC(=O)[C@@H]4Cc5ccccc5CN4C(=O)OC(C)(C)C)CC3)c2c1`, the growth inhibition was 61% (active).

Another test can be described thus: HepG2 cytotoxicity, primary screen, cytotoxicity control for P. falciparum antimalarial project, cell-based, ATP luminescence (AID 2303).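 Also: 0% = DMSO wells and 100% = digitonin-killed cells.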 To be noted: HepG2 viability, 24-48 h, at 10 µM, active compounds read high.
The inhibition is the change of the read-out against control, counted positive when it falls. For `CC(=O)Nc1ccc(C(=O)Nc2cccc(-c3cccc(-c4nc5c(C)cccc5[nH]4)c3)c2)cn1`, the inhibition was 16% (inactive).

For `Nc1nc2c(c(=O)[nH]1)-c1cccc(Br)c1CC2`, the inhibition was 66% (active).

In the case of `NC(=O)c1cccc(-n2ccc3cc(CNC4Cc5ccccc5C4)ccc32)c1`, the inhibition is 17% (inactive).

Consider `Cc1[nH]c(C)c(-c2ccc(OCc3cc(F)cc(F)c3)nc2)c(=O)c1Br`, for which the inhibition was 37% (inactive).

For `C[C@@H]([C@@H](CCCCc1ccccc1)C(=O)N[C@H](C(=O)Nc1cccnc1)C(C)(C)C)N(O)C=O`, the inhibition was 0% (inactive).

Turning to `CCNC(=O)NC1CCN(Cc2c(-c3cccs3)nc3ccccc3c2C(=O)N[C@@H](C)C2CCCCC2)CC1`, the inhibition was -1% (inactive).

For `Cc1[nH]c(C)c(-c2ccc(OCCCc3ccccn3)cc2)c(=O)c1Br`, the inhibition is -8% (inactive).

For `Cn1cncc1C(=O)Nc1cccc(-c2csc(-c3nc4ccccc4[nH]3)c2)c1`, the inhibition was 15% (inactive).

With `FC(F)(F)c1ccc2nc(-c3cccc(-c4cccc(CN5CCN(c6ccncc6)CC5)c4)c3)[nH]c2c1`, the inhibition was 93% (active).

As to `CN(Cc1ccc(NC(=O)NC2CCN(C(=O)/C=C/c3ccc(Cl)c(Cl)c3)CC2)cc1)C1CCOCC1`, the inhibition was 9% (inactive).

For `CC(=O)N1Cc2ccccc2C1=O`, the inhibition is 10% (inactive).

As for `O=C(Nc1cccc(-c2ccc(CN3CCCC3)cc2)c1)c1ccc(Cl)cc1`, the inhibition was 29% (inactive).

Take `Nc1nonc1-c1nc2c(-c3cccc(Cl)c3)nccc2n1CCCNC(=O)Cc1ccc(Cl)cc1`: the inhibition is -4% (inactive).

As for `NC1CCN(c2cnn(Cc3cccc(NC(=O)Nc4ccc(-c5ccccc5)cc4)c3)c(=O)c2Cl)CC1`, the inhibition was 5% (inactive).

As for `COc1ccc(NC(=O)Nc2ccc(-c3ccc(-c4nc5c(C)cccc5[nH]4)s3)cc2)cc1`, the inhibition is 74% (active).

`Cc1cccc2[nH]c(-c3cccc(-c4ccc(NC(=O)c5ccoc5)cc4)c3)nc12`: the inhibition was 65% (active).

As to `Cc1nc(-c2ccccc2)nc(N2CCN(C(=O)c3ccco3)CC2)c1Cc1ccccc1F`, the inhibition was 7% (inactive).

Consider `CC(=O)N(Cc1nc(-c2cc(Cl)c(Cl)s2)cs1)c1c(C)cccc1C`, for which the inhibition was 5% (inactive).

Regarding `O=C(CSc1nc2ccccc2c(=O)n1CC1CCCO1)Nc1cc(C(F)(F)F)ccc1Cl` (configuration not stated), the inhibition was 12% (inactive).

On to `CCCCCCCCn1c2c(c(=N)c3c1CCC3)CCCC2`, for which the inhibition was 57% (active).

As to `O=[N+]([O-])c1ccc(C(O)CNCCc2ccccc2)cc1OCc1ccccc1` (configuration not stated), the inhibition was -6% (inactive).

For the molecule `O=C(c1cccc(-c2ccc(-c3nc4ccc(C(F)(F)F)cc4[nH]3)cc2)c1)N1CCCCC1CN1CCC(O)C1` (configuration not stated), the inhibition was 19% (inactive).

With `COc1ccc2nc(NC3=NC(c4ccccn4)(c4ccccn4)C(=O)N3C)[nH]c2c1`, the inhibition is 65% (active).

Regarding `Cn1c(NC2CCN(CC3CCN(C(=O)/C=C/c4ccc(Cl)c(Cl)c4)CC3)CC2)nc2ccccc21`, the inhibition was 99% (active).

For the molecule `O=C(Nc1ccc(Cl)c(C(F)(F)F)c1)N[C@H]1CCN(CCCCCNC(=O)[C@@H]2C[C@H]2c2ccc(Cl)c(Cl)c2)C1`, the inhibition is 39% (inactive).

Consider `CN1CCc2cc(NS(=O)(=O)c3ccc(-c4ccc(Cl)s4)cc3)c(N3CCCCC3)cc2CC1`, for which the inhibition is 14% (inactive).

On to `CCc1sc(-c2ccc(C(C)(C)C)cc2)nc1C(=O)NCCCN1CCCC1=O`, for which the inhibition is 0% (inactive).

With `COc1cc2nc(N3CCC(CNC(=O)/C=C/c4cccc(C)c4)CC3)nc(N)c2cc1OC`, the inhibition is 16% (inactive).

As to `c1cc(CN2CCc3ccccc3CC2)cc(-c2c[nH]c3nc(NC4CCCC4)ncc23)c1`, the inhibition is 31% (inactive).

As to `O=C(Nc1ccc(OC2CCN(Cc3ccc(F)cc3)CC2)c(Cl)c1)c1ccc(F)cc1`, the inhibition is 37% (inactive).

Consider `COc1cccc(OC2CCN(C(=O)c3cc(C(C)(C)C)nn3Cc3ccccc3)CC2)c1`, for which the inhibition was 3% (inactive).

Consider `CN1CCN(c2ccc3nccc(CCN4CCC(NCc5ccc6c(n5)NC(=O)CO6)CC4)c3n2)CC1`, for which the inhibition was 9% (inactive).

Regarding `CCCCNS(=O)(=O)c1ccc(NC(=O)c2cc([N+](=O)[O-])ccc2Cl)cc1`, the inhibition was 12% (inactive).

For the molecule `OC(CNCc1ccccc1OCc1ccccc1)c1cccc(C(F)(F)F)c1` (configuration not stated), the inhibition was 12% (inactive).

(Values after PubChem BioAssay.)
